Measurements: PubChem BioAssay AID1159580 (chemical genetic matrix, 2015)
Values joined by “and” are separate entries in the source; they are usually repeats but may differ in a detail not shown here. Equal values may be shown once. Screen size: about 5,500 compounds; about 2,000 (36%) were called active. About 18% were inconclusive and are not listed. Rule as the data show it: active = normalized growth mostly below about 0.91 (no sharp cut-off); inconclusive = no clear call, values can overlap the other calls; inactive = mostly above about 0.92. This is one part of the list.

Experiment: chemical genetic growth profiling, strain panel (AID 1159580);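 also: tested at 20 µM; growth read once vehicle control cultures reached saturation at 30 °C; 1 = growth at the plate median or of vehicle wells; lower values mean less growth of the strain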
Conditions: S. cerevisiae deletion strains, growth OD
[1] = locus YAL013W, strain DEP1, hits give low values
[2] = locus YDR150W, strain NUM1, hits give low values
[3] = locus YGR078C, strain PAC10, hits give low values
[4] = locus YMR307W, strain GAS1, hits give low values
[5] = locus YPL241C, strain CIN2, hits give low values

Measured: normalized growth

CC(=O)Nc1cc([As](=O)(O)O)ccc1O
inactive: [1] 0.996 | locus YAL021C, strain ccr4, hits give low values 1.01 | locus YAL026C, strain drs2, hits give low values 1.01 | locus YAL030W, strain snc1, hits give low values 1.01 | locus YBL061C, strain skt5, hits give low values 1 | locus YBR009C, strain hhf1, hits give low values 1.01 | locus YBR021W, strain FUR4, hits give low values 1.05 | locus YBR023C, strain chs3, hits give low values 1.01 | locus YBR171W, strain sec66, hits give low values 1.01 | locus YBR229C, strain ROT2, hits give low values 1.01 | locus YBR231C, strain swc5, hits give low values 1.01 | locus YBR279W, strain paf1, hits give low values 0.999 | locus YCL011C, strain gbp2, hits give low values 1.02 | locus YCL016C, strain dcc1, hits give low values 0.994 | locus YCL029C, strain bik1, hits give low values 0.981 | locus YCL061C, strain MRC1, hits give low values 0.995 | locus YCL069W, strain vba3, hits give low values 1.01 | locus YCR088W, strain abp1, hits give low values 1.01 | locus YDL005C, strain med2, hits give low values 1 | locus YDL035C, strain GPR1, hits give low values 0.999 | locus YDL040C, strain nat1, hits give low values 1.01 | locus YDL074C, strain BRE1, hits give low values 0.936 | locus YDL101C, strain DUN1, hits give low values 0.992 | locus YDL185W, strain tfp1, hits give low values 0.945 | locus YDL192W, strain arf1, hits give low values 0.994 | locus YDR001C, strain nth1, hits give low values 1.02 | locus YDR069C, strain doa4, hits give low values 1.01 | locus YDR101C, strain arx1, hits give low values 0.936 | locus YDR137W, strain rgp1, hits give low values 1.01 | [2] 0.997 | locus YDR159W, strain sac3, hits give low values 0.988 | locus YDR162C, strain NBP2, hits give low values 0.996 | locus YDR195W, strain ref2 0.995 | locus YDR297W, strain sur2, hits give low values 1.01 | locus YDR318W, strain mcm21, hits give low values 1 | locus YDR334W, strain swr1, hits give low values 1.02 | locus YDR335W, strain msn5, hits give low values 1.01 | locus YDR388W, hits give low values 0.997 | locus YDR392W, strain spt3, hits give low values 0.905 | locus YDR502C, strain sam2, hits give low values 1.02 | locus YEL003W, strain gim4, hits give low values 1.01 | locus YEL037C, strain rad23, hits give low values 1.01 | locus YEL061C, strain CIN8 (second series), hits give low values 1.02 | locus YEL061C, strain CIN8, hits give low values 1 | locus YER015W, strain faa2, hits give low values 0.998 | locus YER016W, strain bim1, hits give low values 1.01 | locus YER110C, hits give low values 0.983 | locus YER111C, strain swi4, hits give low values 1 | locus YER155C, strain BEM2 (second series), hits give low values 0.982 | locus YER155C, strain BEM2, hits give low values 1.01 | locus YER167W, strain BCK2, hits give low values 0.996 | locus YFR010W, strain ubp6, hits give low values 1.03 | locus YGL078C, strain dbp3, hits give low values 0.985 | locus YGL086W, strain mad1, hits give low values 0.996 | locus YGL167C, strain pmr1, hits give low values 1.01 | locus YGL173C, strain kem1, hits give low values 1.01 | locus YGL227W, strain vid30, hits give low values 1.01 | locus YGL240W, strain doc1, hits give low values 0.978 | locus YGL248W, strain PDE1, hits give low values 1.01 | locus YGL253W, strain hxk2, hits give low values 1.02 | [3] 1 | locus YGR135W, strain pre9, hits give low values 1.01 | locus YGR252W, strain gcn5, hits give low values 1.11 | locus YHR013C, strain ard1, hits give low values 0.997 | locus YHR027C, strain rpn1, hits give low values 1.02 | locus YHR030C, strain SLT2, hits give low values 0.981 and 1.03 | locus YHR079C, strain IRE1 (second series), hits give low values 0.983 | locus YHR079C, strain IRE1, hits give low values 1.01 | locus YHR094C, strain hxt1, hits give low values 0.996 | locus YHR129C, strain ARP1, hits give low values 0.985 | locus YHR142W, strain chs7, hits give low values 1.03 | locus YHR200W, strain rpn10, hits give low values 0.991 | locus YIL066C, strain RNR3, hits give low values 0.998 | locus YIL073C, strain SPO22, hits give low values 0.99 | locus YIL125W, strain kgd1, hits give low values 0.985 | locus YIR030C, strain dcg1, hits give low values 0.992 | locus YJL092W, strain hpr5, hits give low values 1 | locus YJL095W, strain BCK1 (second series), hits give low values 1.03 | locus YJL095W, strain BCK1, hits give low values 1.03 and 1.02 | locus YJL115W, strain asf1, hits give low values 1.01 | locus YJL129C, strain trk1, hits give low values 1.01 | locus YJL134W, strain LCB3, hits give low values 0.997 | locus YJL154C, strain vps35, hits give low values 1.01 | locus YJL164C, strain tpk1, hits give low values 1 | locus YJL166W, strain qcr8, hits give low values 0.999 | locus YJL168C, strain set2, hits give low values 0.932 | locus YJL187C, strain SWE1 (second series), hits give low values 0.995 | locus YJL187C, strain SWE1, hits give low values 1.04 | locus YJR043C, strain POL32, hits give low values 0.997 | locus YJR066W, strain TOR1, hits give low values 0.961 | locus YJR075W, strain HOC1, hits give low values 0.983 | locus YKL009W, strain mrt4, hits give low values 0.956 | locus YKL068W, hits give low values 0.986 | locus YKL085W, strain MDH1 (second series), hits give low values 0.982 | locus YKL085W, strain MDH1, hits give low values 0.982 | locus YKL160W, strain elf1, hits give low values 0.981 | locus YKR001C, strain vps1, hits give low values 0.999 | locus YKR026C, strain gcn3, hits give low values 1 | locus YKR091W, strain srl3, hits give low values 1.01 | locus YLL001W, strain dnm1, hits give low values 0.99 | locus YLL026W, hits give low values 1 | locus YLL041C, strain sdh2, hits give low values 1 | locus YLR027C, strain aat2, hits give low values 1 | locus YLR039C, strain RIC1, hits give low values 1.01 | locus YLR058C, strain SHM2, hits give low values 0.994 | locus YLR102C, strain apc9, hits give low values 0.984 | locus YLR113W, strain HOG1, hits give low values 1.01 | locus YLR221C, strain rsa3, hits give low values 1.02 | locus YLR258W, strain gsy2, hits give low values 0.998 | locus YLR262C, strain YPT6 (second series), hits give low values 0.999 | locus YLR262C, strain YPT6, hits give low values 1.01 | locus YLR268W, strain sec22, hits give low values 0.964 | locus YLR320W, strain mms22, hits give low values 0.995 | locus YLR330W, strain CHS5, hits give low values 1 | locus YLR342W, strain FKS1 (second series), hits give low values 1.01 | locus YLR342W, strain FKS1, hits give low values 1.01 | locus YLR357W, strain rsc2, hits give low values 1 | locus YLR370C, strain arc18, hits give low values 1.01 | locus YLR371W, strain rom2, hits give low values 0.984 | locus YLR384C, strain iki3, hits give low values 0.998 | locus YLR418C, strain cdc73, hits give low values 0.997 | locus YML016C, strain PPZ1, hits give low values 0.995 | locus YML032C, strain rad52, hits give low values 1.03 | locus YML120C, strain ndi1, hits give low values 1.01 | locus YML124C, strain tub3, hits give low values 0.981 | locus YMR058W, strain fet3, hits give low values 1.01 | locus YMR078C, strain ctf18, hits give low values 0.976 | locus YMR125W, strain sto1, hits give low values 1 | locus YMR129W, hits give low values 1.01 | locus YMR205C, strain PFK2, hits give low values 0.994 | locus YMR223W, strain ubp8, hits give low values 1.01 | locus YMR231W, strain pep5, hits give low values 0.996 | [4] 1.17 | locus YNL067W, strain RPL9B, hits give low values 0.983 | locus YNL071W, strain lat1, hits give low values 1.01 | locus YNL183C, strain NPR1, hits give low values 0.973 | locus YNL209W, strain ssb2, hits give low values 1.01 | locus YNL233W, strain BNI4, hits give low values 1.01 | locus YNL248C, strain rpa49, hits give low values 0.987 | locus YNL250W, strain rad50, hits give low values 0.976 | locus YNL271C, strain bni1, hits give low values 0.983 | locus YNL298W, strain CLA4, hits give low values 1 | locus YNL307C, strain MCK1, hits give low values 0.981 | locus YNL322C, strain KRE1 (second series), hits give low values 0.992 | locus YNL322C, strain KRE1, hits give low values 1 | locus YNR049C, strain mso1, hits give low values 1.01 | locus YNR052C, strain pop2, hits give low values 1 | locus YOL006C, strain TOP1, hits give low values 0.999 | locus YOL012C, strain htz1 0.886 | locus YOL147C, strain pex11, hits give low values 0.995 | locus YOR001W, strain rrp6, hits give low values 0.989 | locus YOR061W, strain CKA2, hits give low values 0.993 | locus YOR069W, strain VPS5, hits give low values 0.998 | locus YOR070C, strain gyp1, hits give low values 1 | locus YOR080W, strain dia2, hits give low values 1 | locus YOR083W, strain WHI5, hits give low values 0.978 | locus YOR106W, strain vam3, hits give low values 0.99 | locus YOR136W, strain idh2, hits give low values 0.974 | locus YOR144C, strain elg1, hits give low values 0.992 | locus YOR184W, strain ser1, hits give low values 0.988 | locus YOR231W, strain MKK1, hits give low values 1 | locus YOR265W, strain rbl2, hits give low values 0.998 | locus YOR270C, strain vph1, hits give low values 1.05 | locus YOR290C, strain snf2, hits give low values 0.993 | locus YOR316C, strain cot1, hits give low values 0.985 | locus YPL051W, strain arl3, hits give low values 1 | locus YPL078C, strain atp4, hits give low values 0.982 | locus YPL106C, strain sse1, hits give low values 0.985 | locus YPL240C, strain hsp82, hits give low values 0.998 | [5] 1 | locus YPL256C, strain CLN2, hits give low values 1.03 | locus YPR119W, strain clb2, hits give low values 0.983 | locus YPR141C, strain kar3, hits give low values 0.988 | locus YPR163C, strain tif3, hits give low values 0.997 | locus YPR167C, strain met16, hits give low values 0.994 | strain wtn01, hits give low values 0.964

O=[N+]([O-])c1ccc2nc(N3CCNCC3)ccc2c1
inactive: [1] 0.999 | locus YAL040C, strain CLN3, hits give low values 0.985 | locus YCL061C, strain MRC1 (second series), hits give low values 0.995 | [2] 0.994 | locus YDR363W, strain ESC2, hits give low values 1.04 | locus YER002W, strain NOP16, hits give low values 1.01 | [3] 1 | [4] 1 | locus YNL175C, strain NOP13, hits give low values 1 | locus YNL197C, strain WHI3, hits give low values 1 | locus YNL224C, strain SQS1, hits give low values 1.01 | locus YOR083W, strain WHI5 (second series), hits give low values 1.01 | [5] 1.01
